# Source: publication PMC7862700, “An all-to-all approach to the identification of sequence-specific readers for epigenetic DNA modifications on cytosine”
# Experiments:
# Assay in all cases: DAPPL (digital affinity profiling via proximity ligation, sequencing); 10 mM Tris-HCl pH 7.5, 50 mM NaCl, 1 mM DTT, 4% glycerol, room temperature, 30 min; GST-TFs on glutathione beads, 16-mer random dsDNA library, 0.1% formaldehyde crosslink after washing; high values mean tight binding
# FEV = target: T1, FEV (Homo sapiens, UniProt Q99581 1-238); conditions: protein: recombinant; tags: N-terminal GST; dsDNA, one strand shown
# T1 sequence: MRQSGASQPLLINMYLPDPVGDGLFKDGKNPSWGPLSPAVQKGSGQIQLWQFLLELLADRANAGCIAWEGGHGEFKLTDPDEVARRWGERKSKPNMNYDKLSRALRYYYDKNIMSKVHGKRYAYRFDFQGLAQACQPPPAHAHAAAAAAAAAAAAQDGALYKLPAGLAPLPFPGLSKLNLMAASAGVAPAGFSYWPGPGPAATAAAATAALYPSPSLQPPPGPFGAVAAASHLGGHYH
# Method in brief: (§1)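 In yeast, human transcription factors were expressed with a GST fusion, then pulled down on glutathione beads and given DNA barcodes. Pooled with a tag-only sample, they were exposed to 200 nmole of a 16-mer random double-stranded DNA library (Tris/NaCl/DTT/glycerol buffer, room temperature, 30 min), washed, crosslinked with 0.1% formaldehyde, proximity-ligated using BsaI/T4 ligase for 1 h at 37 °C, PCR-amplified and read on an Illumina NextSeq500. Each hexamer's frequency of reads for a factor, divided by the matching frequency for the tag-only sample, gives the binding signal.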
# ETV5 = ETV5 (Homo sapiens, UniProt P41161 1-510); conditions: protein: recombinant; tags: N-terminal GST; dsDNA, one strand shown
# Method in brief: as §1
# HSF1 = HSF1 (Homo sapiens, UniProt Q00613 1-529); conditions: protein: recombinant; tags: N-terminal GST; chain copies: 3; dsDNA, one strand shown
# Method in brief: as §1
# SPIC = target: T2, SPIC (Homo sapiens, UniProt Q8N5J4 1-248); conditions: protein: recombinant; tags: N-terminal GST; dsDNA, one strand shown
# T2 sequence: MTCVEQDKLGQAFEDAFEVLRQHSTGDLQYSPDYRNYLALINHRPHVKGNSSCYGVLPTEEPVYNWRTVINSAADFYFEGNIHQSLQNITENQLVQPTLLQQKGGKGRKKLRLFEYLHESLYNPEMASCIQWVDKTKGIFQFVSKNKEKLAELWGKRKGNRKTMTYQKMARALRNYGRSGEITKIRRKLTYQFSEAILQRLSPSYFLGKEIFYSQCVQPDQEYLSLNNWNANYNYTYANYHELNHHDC
# Method in brief: as §1
# ELF4 = ELF4 (Homo sapiens, UniProt Q99607 1-663); conditions: protein: recombinant; tags: N-terminal GST; dsDNA, one strand shown
# Method in brief: as §1
# ELK4 = target: T3, ELK4 (Homo sapiens, UniProt P28324-2 1-405); conditions: protein: recombinant; tags: N-terminal GST; dsDNA, one strand shown
# T3 sequence: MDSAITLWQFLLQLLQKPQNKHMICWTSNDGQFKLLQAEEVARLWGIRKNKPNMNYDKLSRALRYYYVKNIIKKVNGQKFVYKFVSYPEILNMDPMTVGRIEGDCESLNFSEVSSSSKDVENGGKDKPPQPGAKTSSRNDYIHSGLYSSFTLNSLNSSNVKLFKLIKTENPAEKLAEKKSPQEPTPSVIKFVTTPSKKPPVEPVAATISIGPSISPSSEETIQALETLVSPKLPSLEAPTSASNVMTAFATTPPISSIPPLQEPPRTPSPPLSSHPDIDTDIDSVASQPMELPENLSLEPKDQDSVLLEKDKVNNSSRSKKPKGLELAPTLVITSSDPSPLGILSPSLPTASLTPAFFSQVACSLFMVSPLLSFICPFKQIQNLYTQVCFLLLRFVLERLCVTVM
# Method in brief: as §1
# ETV2 = target: T4, ETV2 (Homo sapiens, UniProt O00321 1-342); conditions: protein: recombinant; tags: N-terminal GST; dsDNA, one strand shown
# T4 sequence: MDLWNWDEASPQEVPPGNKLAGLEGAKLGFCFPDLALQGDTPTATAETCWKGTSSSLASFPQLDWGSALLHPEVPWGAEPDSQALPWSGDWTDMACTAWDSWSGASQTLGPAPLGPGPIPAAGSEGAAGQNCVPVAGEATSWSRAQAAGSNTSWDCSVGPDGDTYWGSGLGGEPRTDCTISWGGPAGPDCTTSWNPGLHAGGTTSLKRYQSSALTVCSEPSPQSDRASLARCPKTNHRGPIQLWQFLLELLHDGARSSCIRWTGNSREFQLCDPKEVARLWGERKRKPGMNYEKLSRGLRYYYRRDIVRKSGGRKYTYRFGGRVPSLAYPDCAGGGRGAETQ
# Method in brief: as §1
# ELF3 = target: T5, ELF3 (Homo sapiens, UniProt P78545 1-371); conditions: protein: recombinant; tags: N-terminal GST; dsDNA, one strand shown
# T5 sequence: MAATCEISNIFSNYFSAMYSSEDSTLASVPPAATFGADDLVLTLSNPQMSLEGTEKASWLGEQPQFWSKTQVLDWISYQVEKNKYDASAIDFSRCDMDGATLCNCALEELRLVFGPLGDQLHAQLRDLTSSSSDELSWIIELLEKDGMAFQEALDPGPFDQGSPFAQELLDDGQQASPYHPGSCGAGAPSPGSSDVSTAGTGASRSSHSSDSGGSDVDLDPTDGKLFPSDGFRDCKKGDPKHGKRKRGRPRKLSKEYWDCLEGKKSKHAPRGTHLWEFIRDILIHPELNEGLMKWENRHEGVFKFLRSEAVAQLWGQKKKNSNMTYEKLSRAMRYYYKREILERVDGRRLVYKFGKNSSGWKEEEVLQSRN
# Method in brief: as §1
# CRX = CRX (Homo sapiens, UniProt O43186 1-299); conditions: protein: recombinant; tags: N-terminal GST; dsDNA, one strand shown
# Method in brief: as §1
# ETV1 = ETV1 (Homo sapiens, UniProt P50549 1-477); conditions: protein: recombinant; tags: N-terminal GST; dsDNA, one strand shown
# Method in brief: as §1
# ERF = target: T6, ERF (Homo sapiens, UniProt P50548 1-548); conditions: protein: recombinant; tags: N-terminal GST; dsDNA, one strand shown
# T6 sequence: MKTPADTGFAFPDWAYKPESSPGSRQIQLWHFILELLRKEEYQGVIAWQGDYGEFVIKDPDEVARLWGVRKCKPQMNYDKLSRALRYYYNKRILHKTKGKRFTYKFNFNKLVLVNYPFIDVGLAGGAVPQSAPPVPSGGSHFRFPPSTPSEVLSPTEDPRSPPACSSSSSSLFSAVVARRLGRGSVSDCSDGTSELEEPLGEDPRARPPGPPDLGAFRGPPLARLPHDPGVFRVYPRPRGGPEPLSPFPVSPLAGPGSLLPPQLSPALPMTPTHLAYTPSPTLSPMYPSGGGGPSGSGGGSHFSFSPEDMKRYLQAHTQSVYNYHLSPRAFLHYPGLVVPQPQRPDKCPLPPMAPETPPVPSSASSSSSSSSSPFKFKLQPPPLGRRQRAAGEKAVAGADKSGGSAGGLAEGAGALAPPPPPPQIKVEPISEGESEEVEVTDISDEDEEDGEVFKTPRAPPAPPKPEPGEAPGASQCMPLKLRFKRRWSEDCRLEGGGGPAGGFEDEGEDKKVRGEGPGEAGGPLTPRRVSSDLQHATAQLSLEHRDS
# Method in brief: as §1
# ETV3L = target: T7, ETV3L (Homo sapiens, UniProt Q6ZN32 1-361); conditions: protein: recombinant; tags: N-terminal GST; dsDNA, one strand shown
# T7 sequence: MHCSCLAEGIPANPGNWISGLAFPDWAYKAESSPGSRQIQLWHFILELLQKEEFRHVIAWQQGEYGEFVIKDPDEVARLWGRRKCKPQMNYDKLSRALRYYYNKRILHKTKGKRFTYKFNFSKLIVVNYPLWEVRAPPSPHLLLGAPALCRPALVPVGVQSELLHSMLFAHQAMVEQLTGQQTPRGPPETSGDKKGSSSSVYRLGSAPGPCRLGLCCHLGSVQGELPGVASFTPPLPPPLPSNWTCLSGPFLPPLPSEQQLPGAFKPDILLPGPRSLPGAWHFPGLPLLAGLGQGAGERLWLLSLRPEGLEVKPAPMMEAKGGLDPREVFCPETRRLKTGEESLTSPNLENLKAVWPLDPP
# Method in brief: as §1
# ETS2 = target: T8, ETS2 (Homo sapiens, UniProt P15036 1-469); conditions: protein: recombinant; tags: N-terminal GST; dsDNA, one strand shown
# T8 sequence: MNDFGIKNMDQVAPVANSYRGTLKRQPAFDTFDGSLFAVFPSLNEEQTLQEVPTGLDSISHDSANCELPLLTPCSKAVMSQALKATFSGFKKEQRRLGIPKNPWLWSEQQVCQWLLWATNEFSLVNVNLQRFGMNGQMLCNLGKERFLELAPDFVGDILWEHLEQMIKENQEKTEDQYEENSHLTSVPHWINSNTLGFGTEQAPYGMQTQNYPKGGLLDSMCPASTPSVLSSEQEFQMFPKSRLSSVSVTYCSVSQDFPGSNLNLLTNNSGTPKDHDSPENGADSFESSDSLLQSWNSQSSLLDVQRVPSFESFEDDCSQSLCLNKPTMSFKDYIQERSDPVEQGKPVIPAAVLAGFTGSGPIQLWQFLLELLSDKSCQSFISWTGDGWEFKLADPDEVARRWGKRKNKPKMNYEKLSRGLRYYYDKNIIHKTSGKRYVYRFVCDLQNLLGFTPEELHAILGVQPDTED
# Method in brief: as §1
# SPDEF = target: T9, SPDEF (Homo sapiens, UniProt O95238 1-335); conditions: protein: recombinant; tags: N-terminal GST; dsDNA, one strand shown
# T9 sequence: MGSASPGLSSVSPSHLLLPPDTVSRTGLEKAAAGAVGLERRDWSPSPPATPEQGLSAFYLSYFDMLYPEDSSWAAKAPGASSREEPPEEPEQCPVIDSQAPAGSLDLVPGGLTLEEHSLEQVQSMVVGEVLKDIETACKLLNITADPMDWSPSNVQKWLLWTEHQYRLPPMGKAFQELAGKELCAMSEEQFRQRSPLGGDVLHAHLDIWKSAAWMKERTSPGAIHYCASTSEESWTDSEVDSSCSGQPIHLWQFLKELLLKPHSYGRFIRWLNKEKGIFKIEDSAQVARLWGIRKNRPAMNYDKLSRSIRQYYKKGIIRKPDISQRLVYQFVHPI
# Method in brief: as §1
# ETV7 = target: T10, ETV7 (Homo sapiens, UniProt Q9Y603 1-341); conditions: protein: recombinant; tags: N-terminal GST; dsDNA, one strand shown
# T10 sequence: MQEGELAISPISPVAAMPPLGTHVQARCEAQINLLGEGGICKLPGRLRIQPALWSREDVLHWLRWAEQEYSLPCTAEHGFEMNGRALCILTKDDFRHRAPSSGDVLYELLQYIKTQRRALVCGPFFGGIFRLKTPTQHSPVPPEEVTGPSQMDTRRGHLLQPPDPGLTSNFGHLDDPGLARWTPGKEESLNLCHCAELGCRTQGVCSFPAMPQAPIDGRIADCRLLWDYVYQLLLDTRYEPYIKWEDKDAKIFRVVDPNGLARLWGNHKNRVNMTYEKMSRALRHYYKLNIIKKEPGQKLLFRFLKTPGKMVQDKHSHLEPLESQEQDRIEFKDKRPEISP
# Method in brief: as §1
# ELF5 = target: T11, ELF5 (Homo sapiens, UniProt Q9UKW6-2 1-255); conditions: protein: recombinant; tags: N-terminal GST; dsDNA, one strand shown
# T11 sequence: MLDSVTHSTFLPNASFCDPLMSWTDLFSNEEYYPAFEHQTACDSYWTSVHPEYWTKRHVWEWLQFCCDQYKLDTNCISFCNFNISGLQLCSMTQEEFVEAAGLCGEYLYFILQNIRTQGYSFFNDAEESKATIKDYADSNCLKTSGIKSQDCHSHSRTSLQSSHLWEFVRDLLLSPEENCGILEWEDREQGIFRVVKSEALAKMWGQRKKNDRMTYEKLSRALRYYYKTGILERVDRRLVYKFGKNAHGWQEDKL
# Method in brief: as §1
# ETV3 = target: T12, ETV3 (Homo sapiens, UniProt P41162-2 1-143); conditions: protein: recombinant; tags: N-terminal GST; dsDNA, one strand shown
# T12 sequence: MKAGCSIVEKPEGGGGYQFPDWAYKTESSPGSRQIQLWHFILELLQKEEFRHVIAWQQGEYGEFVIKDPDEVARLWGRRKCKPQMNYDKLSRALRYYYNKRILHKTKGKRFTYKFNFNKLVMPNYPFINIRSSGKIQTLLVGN
# Method in brief: as §1
# ETV6 = ETV6 (Homo sapiens, UniProt P41212 1-452); conditions: protein: recombinant; tags: N-terminal GST; dsDNA, one strand shown
# Method in brief: as §1
# ELF4, sequence (Q99607 whole entry): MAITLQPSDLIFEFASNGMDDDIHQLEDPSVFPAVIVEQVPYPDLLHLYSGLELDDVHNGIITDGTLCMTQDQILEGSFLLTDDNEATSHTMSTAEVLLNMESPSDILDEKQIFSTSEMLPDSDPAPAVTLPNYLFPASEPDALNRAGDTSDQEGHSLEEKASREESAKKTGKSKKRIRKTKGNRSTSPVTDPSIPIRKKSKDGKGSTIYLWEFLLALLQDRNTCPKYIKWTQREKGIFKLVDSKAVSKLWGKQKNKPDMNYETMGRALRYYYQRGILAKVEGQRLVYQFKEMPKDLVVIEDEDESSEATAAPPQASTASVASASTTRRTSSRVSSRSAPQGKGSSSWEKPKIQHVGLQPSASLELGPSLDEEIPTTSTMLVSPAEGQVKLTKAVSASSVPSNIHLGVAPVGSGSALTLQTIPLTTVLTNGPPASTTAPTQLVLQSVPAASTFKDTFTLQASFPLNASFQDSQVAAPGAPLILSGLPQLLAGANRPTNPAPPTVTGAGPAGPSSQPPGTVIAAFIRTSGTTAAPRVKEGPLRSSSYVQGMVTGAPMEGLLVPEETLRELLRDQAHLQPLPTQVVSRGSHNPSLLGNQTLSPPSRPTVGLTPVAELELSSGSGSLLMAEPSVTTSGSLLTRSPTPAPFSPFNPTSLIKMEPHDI
# ETV1, sequence (P50549 whole entry): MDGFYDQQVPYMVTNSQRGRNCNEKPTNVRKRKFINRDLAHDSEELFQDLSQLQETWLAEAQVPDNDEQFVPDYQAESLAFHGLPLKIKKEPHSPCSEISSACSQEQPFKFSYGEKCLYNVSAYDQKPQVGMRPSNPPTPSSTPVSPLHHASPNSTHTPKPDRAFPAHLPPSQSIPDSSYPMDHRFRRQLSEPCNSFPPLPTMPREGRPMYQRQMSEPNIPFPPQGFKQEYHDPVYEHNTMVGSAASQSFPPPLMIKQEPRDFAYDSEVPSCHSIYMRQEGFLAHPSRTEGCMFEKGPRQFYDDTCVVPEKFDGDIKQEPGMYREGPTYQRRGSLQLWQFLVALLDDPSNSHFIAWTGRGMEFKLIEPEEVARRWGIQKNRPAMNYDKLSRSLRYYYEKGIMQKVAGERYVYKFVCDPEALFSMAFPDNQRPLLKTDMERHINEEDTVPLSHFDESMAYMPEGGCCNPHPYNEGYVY
# ETV6, sequence (P41212 whole entry): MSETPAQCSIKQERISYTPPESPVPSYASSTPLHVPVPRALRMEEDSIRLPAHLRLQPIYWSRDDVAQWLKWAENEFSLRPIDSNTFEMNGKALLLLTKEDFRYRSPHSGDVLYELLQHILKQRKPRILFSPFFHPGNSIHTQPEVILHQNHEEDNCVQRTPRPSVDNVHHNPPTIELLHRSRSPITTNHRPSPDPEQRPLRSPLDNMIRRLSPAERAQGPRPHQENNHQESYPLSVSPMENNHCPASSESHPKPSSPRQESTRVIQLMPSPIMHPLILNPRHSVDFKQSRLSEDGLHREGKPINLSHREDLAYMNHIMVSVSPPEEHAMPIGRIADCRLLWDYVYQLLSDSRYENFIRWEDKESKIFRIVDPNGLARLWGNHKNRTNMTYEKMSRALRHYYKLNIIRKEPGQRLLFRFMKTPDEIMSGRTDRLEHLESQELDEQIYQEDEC
# ETV5, sequence (P41161 whole entry): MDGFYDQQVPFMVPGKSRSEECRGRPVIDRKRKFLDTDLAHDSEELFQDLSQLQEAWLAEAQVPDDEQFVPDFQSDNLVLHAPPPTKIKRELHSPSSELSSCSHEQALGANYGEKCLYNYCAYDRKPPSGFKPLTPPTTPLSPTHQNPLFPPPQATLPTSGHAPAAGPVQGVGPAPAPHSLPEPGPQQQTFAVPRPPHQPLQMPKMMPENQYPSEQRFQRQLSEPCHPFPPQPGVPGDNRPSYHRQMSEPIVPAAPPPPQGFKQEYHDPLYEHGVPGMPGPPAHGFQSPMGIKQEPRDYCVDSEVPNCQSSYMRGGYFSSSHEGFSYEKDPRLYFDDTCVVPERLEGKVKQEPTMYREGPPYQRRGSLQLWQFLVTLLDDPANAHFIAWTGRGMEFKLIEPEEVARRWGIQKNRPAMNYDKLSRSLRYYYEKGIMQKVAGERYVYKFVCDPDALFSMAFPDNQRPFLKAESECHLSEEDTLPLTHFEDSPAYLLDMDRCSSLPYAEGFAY
# CRX, sequence (O43186 whole entry): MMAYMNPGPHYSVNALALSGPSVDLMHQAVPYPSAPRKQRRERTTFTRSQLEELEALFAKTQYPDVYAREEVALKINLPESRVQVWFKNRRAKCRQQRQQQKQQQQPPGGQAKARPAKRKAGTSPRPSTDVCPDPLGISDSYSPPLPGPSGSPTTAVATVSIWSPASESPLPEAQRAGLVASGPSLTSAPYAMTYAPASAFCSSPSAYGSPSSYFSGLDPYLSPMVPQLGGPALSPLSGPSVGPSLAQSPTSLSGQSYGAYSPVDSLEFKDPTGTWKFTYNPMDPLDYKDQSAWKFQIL
# HSF1, sequence (Q00613 whole entry): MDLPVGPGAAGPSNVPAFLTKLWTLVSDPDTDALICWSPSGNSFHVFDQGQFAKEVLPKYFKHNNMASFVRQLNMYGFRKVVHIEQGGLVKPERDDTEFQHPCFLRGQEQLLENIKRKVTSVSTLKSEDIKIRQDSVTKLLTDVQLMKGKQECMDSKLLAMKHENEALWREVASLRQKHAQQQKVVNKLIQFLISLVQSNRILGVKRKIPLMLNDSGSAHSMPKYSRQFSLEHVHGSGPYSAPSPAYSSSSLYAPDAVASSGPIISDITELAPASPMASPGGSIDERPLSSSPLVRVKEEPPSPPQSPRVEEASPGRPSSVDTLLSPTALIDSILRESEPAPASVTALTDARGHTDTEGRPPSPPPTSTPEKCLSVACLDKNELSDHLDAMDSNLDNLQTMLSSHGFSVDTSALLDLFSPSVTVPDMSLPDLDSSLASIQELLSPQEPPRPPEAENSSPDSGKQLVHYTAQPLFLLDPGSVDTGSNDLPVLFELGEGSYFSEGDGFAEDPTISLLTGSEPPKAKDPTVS
sequence,measurement,setting,value
TATTTC,binding signal,FEV,"2.32 fold enrichment (6-mer frequency, TF over GST control)"
same,binding signal,ETV5,"2.13 fold enrichment (6-mer frequency, TF over GST control)"
same,binding signal,HSF1,"1.69 fold enrichment (6-mer frequency, TF over GST control)"
same,binding signal,SPIC,"2.38 fold enrichment (6-mer frequency, TF over GST control)"
same,binding signal,ELF4,"2.01 fold enrichment (6-mer frequency, TF over GST control)"
same,binding signal,ELK4,"2.24 fold enrichment (6-mer frequency, TF over GST control)"
same,binding signal,ETV2,"2.11 fold enrichment (6-mer frequency, TF over GST control)"
same,binding signal,ELF3,"2.09 fold enrichment (6-mer frequency, TF over GST control)"
same,binding signal,CRX,"1.64 fold enrichment (6-mer frequency, TF over GST control)"
same,binding signal,ETV1,"2.14 fold enrichment (6-mer frequency, TF over GST control)"
same,binding signal,ERF,"1.86 fold enrichment (6-mer frequency, TF over GST control)"
same,binding signal,ETV3L,"2.06 fold enrichment (6-mer frequency, TF over GST control)"
same,binding signal,ETS2,"2.23 fold enrichment (6-mer frequency, TF over GST control)"
same,binding signal,SPDEF,"2 fold enrichment (6-mer frequency, TF over GST control)"
same,binding signal,ETV7,"2.2 fold enrichment (6-mer frequency, TF over GST control)"
same,binding signal,ELF5,"2.66 fold enrichment (6-mer frequency, TF over GST control)"
same,binding signal,ETV3,"2.23 fold enrichment (6-mer frequency, TF over GST control)"
same,binding signal,ETV6,"2.54 fold enrichment (6-mer frequency, TF over GST control)"
